Hits are enriched below; roughly 2.2% of the tested compounds scored in any of these assays.
ANO1 block: inhibitors of mouse TMEM16A calcium-activated chloride channel. 310,000 tested, 1.2% active. Q8BHY3. normalized B-score (activity score, 25-100; higher = stronger inhibition) at 10 µM. AID 588511. HEK293 TMEM16A/YFP iodide influx fluorescence, ionomycin;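 active means ratio plate-corrected score three or more library SD toward inhibition, starting fluorescence score within five deviations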;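 further: score derived from kinetic fluorescence span divided by baseline fluorescence per well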
Target sequence (Q8BHY3 whole entry, looked up): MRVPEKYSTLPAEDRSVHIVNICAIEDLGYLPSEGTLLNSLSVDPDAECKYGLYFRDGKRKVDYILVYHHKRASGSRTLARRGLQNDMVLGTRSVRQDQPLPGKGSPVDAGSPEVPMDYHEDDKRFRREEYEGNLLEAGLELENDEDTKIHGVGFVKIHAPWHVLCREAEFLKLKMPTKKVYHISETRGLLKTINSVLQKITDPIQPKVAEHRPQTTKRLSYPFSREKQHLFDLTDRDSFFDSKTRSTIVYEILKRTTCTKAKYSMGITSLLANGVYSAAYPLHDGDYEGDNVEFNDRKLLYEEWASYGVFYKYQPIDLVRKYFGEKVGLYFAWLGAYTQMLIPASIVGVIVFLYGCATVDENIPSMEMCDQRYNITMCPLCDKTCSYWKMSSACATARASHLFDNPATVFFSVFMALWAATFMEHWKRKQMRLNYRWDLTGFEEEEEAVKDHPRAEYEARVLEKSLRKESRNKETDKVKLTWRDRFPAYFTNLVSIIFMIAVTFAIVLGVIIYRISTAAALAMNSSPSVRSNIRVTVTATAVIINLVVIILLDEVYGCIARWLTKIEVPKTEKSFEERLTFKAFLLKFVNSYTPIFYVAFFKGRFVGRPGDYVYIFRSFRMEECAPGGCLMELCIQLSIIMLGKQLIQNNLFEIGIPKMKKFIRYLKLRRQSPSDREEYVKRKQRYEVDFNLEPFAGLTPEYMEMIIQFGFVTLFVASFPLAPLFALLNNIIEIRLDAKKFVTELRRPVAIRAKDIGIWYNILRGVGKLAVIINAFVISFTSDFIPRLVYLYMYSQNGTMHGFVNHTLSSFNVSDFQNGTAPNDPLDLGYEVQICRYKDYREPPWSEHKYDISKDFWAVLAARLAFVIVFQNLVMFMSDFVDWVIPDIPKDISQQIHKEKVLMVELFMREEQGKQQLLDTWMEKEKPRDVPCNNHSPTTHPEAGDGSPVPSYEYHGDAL
CHO-K1 Ca PAM: M1 PAM counterscreen hit in parental CHO-K1 cells. ATP EC20, Fluo-8 calcium fluorescence; 0% at ATP EC20, 100% at ATP max. activation, % at 3 µM. 360,000 tested, 0.02% active. AID 602247;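 active means activation above the run cutoff, the mean activation of all test compounds plus 3 SD, cut at about 40% in these data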;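 further: peak over basal fluorescence ratio in a 140 s read after ATP addition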
CHO-K1 Ca antag: counter-screen for M1 antagonists: effect in parental CHO-K1 cells. ATP-induced calcium, Fluo-8 fluorescence. AID 602250. 360,000 tested, 0.6% active. inhibition, % at 3 µM;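 active means inhibition above a per-plate cutoff, the plate's mean sample inhibition plus 3 SD, cut at about 24% in these data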;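 further: 0% = DMSO plus EC80 ATP and 100% = DMSO alone without ATP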
M1 ag parental: nonselective activator or artifact in parental CHO-K1 cells; Fluo-8 calcium fluorescence; scaled to maximal ATP response, vehicle zero; activation, % at 3 µM; 360,000 tested, 0.48% active; in the data active means activation above about 15%;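 further: untransfected CHO-K1 host cells lacking M1 receptor as counterscreen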
ANO1 activ: activators or potentiators of mouse TMEM16A chloride channel | HEK293 TMEM16A/YFP-H148Q/I152L, iodide quench fluorescence; stronger effect = lower value | 340,000 tested, 0.3% active | AID 623877 | B-score at 10 µM | Q8BHY3;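 active means fluorescence-ratio B-score plate-corrected deviation score at least 3 library SD below zero, with starting fluorescence score within 5 deviations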;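 further: channel opened by trigger with iodide after compound preincubation; score built on the fluorescence ratio of max minus min over baseline; more negative score means more quench and so TMEM16A activation or potentiation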
NTR1 agonist: activates human neurotensin receptor 1 | P30989 | NTR1-U2OS beta-arrestin-GFP spot imaging, agonist mode | activation, % at 20 µM | 330,000 tested, 0.17% active;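 active means activation at or above 40% of the spot to cytoplasm intensity ratio, with at least 20 cells analyzed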;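 further: 0% = DMSO without peptide and 100% = 100 nM NTR1 peptide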
Active calls of the source: *; i = inactive; / = no result given.

SMILES	ANO1 block	CHO-K1 Ca PAM	CHO-K1 Ca antag	M1 ag parental	ANO1 activ	NTR1 agonist
Cc1cc(C)cc(Cn2cc(CN3CC(N4CCCCC4)CS3(=O)=O)nn2)c1 (stereo unspecified)	/	-5	-15	0	/	/
COc1ccc(N2CCN(CCNC(=O)Nc3ccc(C)c(Cl)c3)CC2)cc1	i	-8	-12	18*	i	1
CC(C)COC(=O)N(C)C[C@H]1OCc2cnnn2CCCC(=O)N([C@H](C)CO)C[C@@H]1C	/	12	-2	1	/	/
CC1CCN(CC(=O)Nc2cccc([N+](=O)[O-])c2)CC1	25*	7	-12	0	i	-1
COc1ccccc1NS(=O)(=O)c1ccc(-c2cnc(C3CC3)o2)cc1	i	14	-13	6	i	4
COc1cccc(Nc2ccc(-n3ccnc3)nn2)c1	i	14	-3	15*	i	1
CCOC(=O)NC(=O)/C(C#N)=C\Nc1ccc(Cl)cc1Cl	i	-5	-2	0	i	0
CCCCCCCc1nc2sc3c(c2c(=O)n1N)CC(C)(C)OC3	i	17	-9	1	i	0
CCC(NC(=O)c1ccc2nc(Cc3ccc(OC)cc3)oc2c1)c1ccncc1 (stereo unspecified)	i	0	1	15*	i	4
CCCCNC(=S)Nc1ccc(F)cc1	i	-4	-2	2	i	0
CC(C)N1CCC(C)(C(=O)Nc2cc(-c3ccccc3)nn2C)C1 (stereo unspecified)	/	8	-5	0	/	/
COc1cccc2cc(C(=O)Oc3ccccc3)c(=O)oc12	i	11	-4	1	i	0
CCc1cc2c(=O)n(-c3ccccc3)c(=S)[nH]c2s1	25*	-4	-14	0	i	-2
COc1ccc(OC)c(NC(=O)C(=O)NNC(=O)C23CC4CC(CC(C4)C2)C3)c1	i	15	-9	25*	i	2
O=C(/C=C/c1cccc(Cl)c1)N1CCC(Cc2ccccc2)CC1	i	-12	25*	1	i	6
CCC(C)C(CO)NCCCn1cnc2c(OC)ncnc21 (stereo unspecified)	/	11	-3	0	/	/
COc1cccc(C(=O)N(CN2CCCC2=O)c2ccccc2OC)c1	i	-8	28*	0	i	0
O=S(=O)(Cc1cc(Cl)nc(-c2ccccc2)n1)c1ccccc1	i	18	-18	0	i	4
CC(=O)Nc1ccc(S(=O)(=O)N2CCCCC2c2cccnc2)cc1 (stereo unspecified)	i	28	-4	1	i	0
C[C@@H]1CCCCO[C@@H](CN(C)C(=O)CCC(F)(F)F)[C@@H](C)CN([C@H](C)CO)C(=O)c2cc(N(C)C)ccc2O1	/	6	3	0	/	/
Cc1ccc(/C=C2\CCC3=C2OC(N)=C(C#N)C3c2ccc(C)cc2)cc1 (stereo unspecified)	i	-12	35*	16*	i	17
NS(=O)(=O)c1ccc(NC(=O)c2cc(Cl)ccc2Cl)cc1	i	0	-3	0	-5.5*	0
Cc1cccc2cc(CN(CCN3CCOCC3)C(=O)Nc3ccccc3F)c(=O)[nH]c12	i	-14	30*	1	i	3
N#CC(C(=O)C12CC3CC(CC(C3)C1)C2)c1nc2ccccc2[nH]1 (stereo unspecified)	i	-5	13	0	-9.5*	16
COC(=O)[C@]12CCCCC=C1N(Cc1ccccc1)C(=O)[C@H](CC(=O)NCCCCc1ccccc1)C2	/	17	-17	2	/	/
SMILES	ANO1 block	CHO-K1 Ca PAM	CHO-K1 Ca antag	M1 ag parental	ANO1 activ	NTR1 agonist
Cn1c(=O)c2c(ncn2CC(=O)Nc2ccc(N3CCOCC3)cc2)n(C)c1=O	i	-28	25*	0	i	0
CCOC(=O)Cc1csc(NC(=O)Nc2ccc(OC(F)(F)F)cc2)n1	i	-15	34*	10	i	4
Cc1ccc(NC(=O)c2cc3c(s2)CCCC3)cc1S(=O)(=O)Nc1ccccc1Cl	i	22	3	4	i	2
COc1ccc(C(=O)Nc2ccc(Oc3ncnc4sc(-c5ccccc5)cc34)cc2)cc1OC	i	15	-14	16*	i	-1
CCOC(=O)c1ccc(NC(=O)c2cccc(S(=O)(=O)N3CCOCC3)c2)cc1	100*	7	7	8	i	2
COc1ccc(C(=O)CN2C(=O)NC3(CCCCC3)C2=O)cc1OC	i	-2	13	19*	i	1
O=C(Nc1cccc(-c2nc3ncccc3o2)c1)c1cc2ccccc2o1	i	-4	26*	3	i	6
CN(C)c1ccc(S(=O)(=O)N2CCCCC2)cc1NC(=O)CCNC(=O)c1ccccc1Cl	/	21	-15	0	i	/
CN(C)c1nc(-c2ccccc2)nnc1C(F)(F)F	i	17	-1	0	i	1
COC(=O)c1ccccc1-c1ccc(C=O)o1	i	6	3	0	i	-2
COC(=O)c1cc2c(ccn2-c2ccc(F)cc2)n1Cc1ccc(OC(C)=O)cc1	i	29	-7	21*	i	6
COC(=O)c1c(NC(=O)c2cccc([N+](=O)[O-])c2)sc(C(N)=O)c1C	i	-10	29*	-1	i	2
COc1ccc(S(=O)(=O)N2CCCCCC2)cc1C(=O)N(C)Cc1ccc(C(C)(C)C)cc1	25*	13	-1	4	i	10
COc1cccc(Oc2cn[nH]c2-c2ccc(O)cc2O)c1	i	15	-6	5	i	0
Cc1cc(CSc2ccccc2C(=O)O)on1	i	13	-15	1	i	1
CCCCC1CC2=C(C(=O)OC(C)(C)O2)C(c2ccc3ccccc3c2)O1 (stereo unspecified)	/	0	-16	0	/	/
CCCCCCN1C[C@H](n2cc(-c3ccc(F)cc3)nn2)[C@@H](O)C[C@@H]1c1ccc(C)cc1	/	13	-9	1	/	/
CC1(C)CC(=O)C(CC(=O)c2ccccc2)=C(NN=C(N)N)C1	/	-13	2	0	/	/
COc1ccc(CN2C(=O)c3ccccc3C(/C=N/OCc3ccc(Cl)cc3)C2=O)cc1 (stereo unspecified)	i	12	-12	0	i	3
